This is an account of results in PubChem BioAssay.

The source made the active and inactive calls.

A short description of assay [1]: compound effects on lung adenocarcinoma cell viability – A549, calcein-AM fluorescence, 48 h, basal, profiling panel (AID 1162). The note with it: higher = more signal.
A short description of assay [2]: compound effects on differentiated 3T3-L1 adipocyte viability – cell-based, 3T3-L1 adipocytes, calcein-AM fluorescence, 48 h, basal, profiling panel (AID 1163). The conditions noted are these: 3T3-L1 adipocytes viability, higher = more signal.
Assay [3] can be described thus: compound effects on hepatocellular carcinoma cell viability – HepG2, calcein-AM fluorescence, 48 h, basal, profiling panel (AID 1164). The note with it: higher = more signal.
A short description of assay [4]: compound effects on multiple myeloma cell viability – MM1S, calcein-AM fluorescence, 48 h, basal, profiling panel (AID 1165). The conditions noted are these: higher = more signal.
Assay [5] is described as follows: calcein-AM signal in unstimulated myeloma cells – cell-based, calcein-AM fluorescence, 48 h, PK04 Diversity Set, profiling panel (AID 1166).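 Further: cells grown under basal conditions without added stimulus.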 The conditions noted are these: RPMI8226 myeloma viability, higher = more signal.
Assay [6] in a line: JC-1 mitochondrial signal, unstimulated HepG2 cells – cell-based, JC-1 fluorescence, 24 h, 100 nL compound, profiling panel (AID 1167). The note with it: HepG2 mitochondrial potential, higher = more signal.
A short description of assay [7]: JC-1 mitochondrial signal, unstimulated adipocytes – cell-based, JC-1 fluorescence, 3T3-L1 adipocytes, 24 h, 100 nL compound, profiling panel (AID 1168). The conditions noted are these: JC-1 mitochondrial fluorescence, higher = more signal, called active from +8 up or from −8 down.
Assay [8] in a line: JC-1 mitochondrial signal, unstimulated myeloma cells – cell-based, JC-1 fluorescence, RPMI8226, 24 h, 100 nL compound, profiling panel (AID 1169). The note with it: JC-1 mitochondrial potential fluorescence, higher = more signal.
Assay [9] is described as follows: JC-1 mitochondrial signal, unstimulated MM1S myeloma – cell-based, JC-1 fluorescence, 24 h, 100 nL compound, profiling panel (AID 1170). The note with it: MM1S mitochondrial potential, higher = more signal.
A short description of assay [10]: resazurin metabolic signal in A549 cells – cell-based, resazurin fluorescence, 24 h, PK04 Diversity Set, profiling panel (AID 1171). The note with it: A549 viability, higher = more signal, called active from +8 up or from −8 down.
Further: test concentration not given here.

For `COCC(=C=CC[C@@H](O)c1ccccc1OCCO)C[C@@H](O)c1ccccn1`, the z-score is 0.0929 in assay [1]; 0.158 in assay [2]; -0.0698 in [3]; -0.591 in assay [4]; 0.211 in assay [5]; -0.95 in assay [6]. Also, the z-score in [7] was -0.99 (inactive); in assay [8], 0.0537; in assay [9], -0.952; in assay [10], -0.709 (inactive).
On to `CC1(C)[C@@H]2CC(C(O)C3C=CC4C(=O)N(c5ccccc5)C(=O)C4N3Nc3ccccc3F)=C[C@@H]1C2` (stereo not given in full), for which the z-score in assay [1] is 0.604; in [2] it was -0.297; in assay [3], -0.0679; in [4] it was 0.848; in assay [5], 0.219; in assay [6], -0.424. The z-score in [7] was -1.07 (inactive); in [8], 0.157; in assay [9], -1.41; in [10] it was 1.01 (inactive).
Take `COc1cccc(C[C@H]2C[C@@H](CO[Si](C(C)C)(C(C)C)C(C)C)N3C(=O)[C@]4(C(C)=O)O[C@]23[C@H]2C(=O)N(C)C(=O)[C@H]24)c1`: the z-score is -2.16 in [1]; -0.206 in assay [2]; -3.45 in [3]; -2.93 in assay [4]; -4.26 in assay [5]; 1.49 in assay [6]. In addition, the z-score was 0.207 (inactive) in assay [7], -1.05 in assay [8], -1.96 in assay [9] and -1.41 (inactive) in assay [10].
With `CC(=O)NCCCC[C@@H]1NC(=O)[C@@H]2C[C@H](C(=O)NCCCC[N+](C)(C)C)[C@H](c3cccc(OCCO)c3)N2C1=O`, the z-score in assay [1] was -1.05; in assay [2] it was -1.28; in assay [3] it was -0.776; in [4] it was -0.265; in assay [5], -1.95; in assay [6], -0.851. Also, the z-score was -0.0939 (inactive) in assay [7], 0.287 in [8], 0.235 in [9] and -0.485 (inactive) in [10].
With `CC1CC/C=C\[C@H]2OC34C=CCN(Cc5ccccc5)C(=O)[C@H]3N(CCO)C(=O)[C@@H]4C2C(=O)O1` (stereo not given in full), the z-score in [1] is -0.106; in assay [2], 1.1; in assay [3], 0.337; in [4] it was 1.47; in assay [5] it was -0.105; in assay [6] it was 0.0673. For the same compound, the z-score in [7] was 0.488 (inactive); in assay [8], -0.657; in [9], 2.1; in assay [10], -0.783 (inactive).
For `O=C(C=C(CC(O)c1cccc(Cl)c1)OCCF)OCCF` (stereo not given), the z-score in assay [1] was 0.595; in assay [2], 0.642; in [3], 0.989; in [4], 0.947; in assay [5], -0.667; in [6], 0.586. Moreover, the z-score in [7] was 0.869 (inactive); in assay [8], 0.0309; in [9], -0.273; in assay [10], 0.135 (inactive).
Turning to `NC(=O)NCC#Cc1ccc2c(c1)[C@]1(C(=O)N2)[C@H](c2ccc(O)cc2)N2[C@H](c3ccccc3)[C@H](c3ccccc3)OC(=O)[C@H]2[C@@H]1C(N)=O`, the z-score was 0.233 in assay [1]; -1.07 in assay [2]; 0.705 in [3]; 0.669 in assay [4]; 1.23 in [5]; -0.538 in assay [6]. In addition, the z-score in assay [7] was -0.06 (inactive); in assay [8], -0.371; in [9], -0.691; in assay [10], -1.08 (inactive).
On to `O=C1C[C@@](C(=O)O)(c2ccc([N+](=O)[O-])cc2)[C@@H](c2ccc(CO)cc2)N1CC12CC3CC(CC(C3)C1)C2`, for which the z-score in [1] was 0.0051; in [2] it was 0.0068; in assay [3] it was 0.313; in [4], -1.49; in [5], -2.4; in assay [6] it was 0.609. Further, the z-score in assay [7] is 0.473 (inactive); in assay [8], -0.15; in [9], -0.811; in [10] it was 0.689 (inactive).
In the case of `C=CCOC(=O)[C@H]1[C@@H]2C(=O)O[C@@H](c3ccccc3)[C@@H](c3ccccc3)N2[C@@H](c2ccc(OCCOC(=O)[C@H]3C[C@H]4C(=O)N[C@@H](CCCCN(C)C)C(=O)N4[C@H]3c3ccc(O)cc3)cc2)[C@]12C(=O)Nc1ccccc12`, the z-score in assay [1] was -0.514; in assay [2], 1.04; in assay [3] it was -0.434; in assay [4], -1.54; in assay [5], -0.0817; in assay [6], -1.63. Besides, the z-score is 0.665 (inactive) in [7], -0.838 in assay [8], -0.391 in assay [9] and 0.232 (inactive) in assay [10].
For `CN1C(=O)C2C=CC(C(O)c3ccc(F)cc3)N(N3CCCCC3)C2C1=O` (stereo not given), the z-score in [1] was -1.1; in assay [2], -1.24; in assay [3] it was -0.572; in assay [4], -1.05; in assay [5] it was 0.0924; in assay [6], -1.43. Moreover, the z-score is -0.487 (inactive) in assay [7], 0.00989 in [8], -0.118 in assay [9] and -0.707 (inactive) in [10].
With `COC(=O)C(CC#Cc1ccc2c(c1)[C@]1(C(=O)N2)[C@H](c2ccccc2OCCO)N2[C@H](c3ccccc3)[C@H](c3ccccc3)OC(=O)[C@H]2[C@@H]1C(=O)Nc1nc2ccccc2s1)C(=O)OC`, the z-score in assay [1] was 0.689; in assay [2], 1.15; in assay [3], 0.755; in assay [4] it was -3.33; in [5] it was -1.74; in assay [6], -2.74. The z-score in [7] is -0.00705 (inactive); in assay [8], -0.905; in [9], -0.548; in assay [10] it was -0.203 (inactive).
